An excerpt weighted towards active compounds, which were near 12% of everything screened.
JMJD2A Tudor inh: inhibitors of human JMJD2A Tudor domain; AlphaScreen JMJD2A-Tudor / H3K4me3 peptide binding; Potency, µM (titrated, usually from 114 µM), inactives show at the highest dose activity change, negative = inhibition, usual class: inhibitors; 4.4% of 390,000 active; further: on the % scale 0 is the no-effect control and ±100 the full control effect; nearly all actives have a fitted effect of over 50% in size
L3MBTL1 block: L3MBTL1 (human) inhibition; Q9Y468; Potency, µM (titrated, usually from 57.1 µM), for the others: top-dose activity, negative = inhibition, most hits filed as inhibitors; 0.66% of 230,000 active; AlphaScreen L3MBTL1–H3K9me1 peptide binding; AID 485360; further: on the % scale 0 is the no-effect control and ±100 the full control effect; nearly all actives have a fitted effect of over 60% in size
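First, the protein-peptide complex forms for 30 min at room temperature (L3MBTL1 50 nM, biotinylated H3K9me1 peptide 75 nM). Next, compounds are pin-transferred and incubated 30 min. Finally, AlphaScreen beads are added and read after 30 min.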
BAZ2B inh: blocks human BAZ2B. Q9UIF8. AlphaScreen BAZ2B-H3K14Ac peptide displacement. Potency, µM (doses to about 114 µM), without a hit: at the top dose activity change, negative = inhibition, most hits filed as inhibitors. 4.4% of 360,000 active; further: on the % scale 0 is the no-effect control and ±100 the full control effect; nearly all actives have a fitted effect of over 60% in size
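BAZ2B 50 nM plus b-H3(5-23)K14Ac 50 nM, PBS pH 7.4/0.01% Tween-20, 30 min RT; compound added (max 110 uM), 30 min RT; streptavidin donor/Ni-chelate acceptor beads 10 ug/mL final, 20 min dark; AlphaScreen read.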
HP1b binding inh: HP1-beta chromodomain-methylated histone interaction inhibition. 0.56% of 390,000 active. P83916. Potency, µM (titrated, usually from 114 µM), for inactives: at the highest dose activity change, negative = inhibition, usual class: inhibitors. AlphaScreen HP1-beta / biotin-H3K9me3 peptide binding; further: nearly all actives have a fitted effect of over 70% in size
Target sequence (P83916 whole entry, looked up): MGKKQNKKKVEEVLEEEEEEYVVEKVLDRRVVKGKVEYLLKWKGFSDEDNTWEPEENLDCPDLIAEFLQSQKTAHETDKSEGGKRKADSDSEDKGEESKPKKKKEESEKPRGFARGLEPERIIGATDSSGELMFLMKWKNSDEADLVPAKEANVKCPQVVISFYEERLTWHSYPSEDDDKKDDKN
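Compound inhibition of the preformed complex between 50 nM HP1-beta and 50 nM biotinylated H3K9me3 peptide was read by AlphaScreen. Buffer was PBS pH 7.4 with 0.01% Tween-20. Incubations ran 30 min at room temperature, with 10 ug/mL donor/acceptor beads.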
Sfp PPTase inh: Sfp phosphopantetheinyl transferase inhibition. 3.5% of 310,000 active. AID 1490. Q9F4F7. Biochemical Sfp PPTase activity, qHTS. Potency, µM, for the others: largest response in the series, negative = inhibition, hits mostly inhibitors;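 further: the enzyme is Sfp with the accession as filed and its product quenches rhodamine fluorescence; 0% = enzyme reaction without inhibitor and -100% = no enzyme wells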
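Fluorescence-quenching assay with 15 nM Sfp, 5 uM rhodamine-CoA and 12.5 uM BHQ-2-labelled ybbR peptide in pH 7.6 Hepes/MgCl2 buffer. Enzyme was pre-incubated with compound for 15 min at room temperature. Rate was taken from the 30-min fluorescence change (525/598 nm).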
G9a block: blocks human histone lysine methyltransferase G9a | Q96KQ7 | G9a H3K9 monomethylation, AlphaScreen, 2 h | Potency, µM (titrated, usually from 102 µM), inactives show at the top dose activity, negative = inhibition, hits mostly inhibitors | 8.8% of 350,000 active | AID 504332; further: on the % scale 0 is the no-effect control and ±100 the full control effect; nearly all actives have a fitted effect of over 75% in size
Target sequence (Q96KQ7 913-1193 limits assumed): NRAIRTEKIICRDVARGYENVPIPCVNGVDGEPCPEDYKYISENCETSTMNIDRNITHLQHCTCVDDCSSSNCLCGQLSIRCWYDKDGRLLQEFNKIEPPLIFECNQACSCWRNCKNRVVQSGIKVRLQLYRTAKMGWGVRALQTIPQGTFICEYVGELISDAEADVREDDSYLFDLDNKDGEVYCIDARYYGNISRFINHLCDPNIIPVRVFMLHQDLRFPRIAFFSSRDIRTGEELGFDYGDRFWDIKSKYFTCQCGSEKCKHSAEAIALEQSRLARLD
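AlphaScreen detection with an anti-monomethyl H3K9 antibody quantified product after a 2 h room-temperature reaction containing 500 nM biotinylated H3K9 peptide, 20 µM SAM and 20 nM enzyme, which had been preincubated 15 min with compound.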
An asterisk follows results filed as active; ? = inconclusive; . = no result shown; [ ] = dose if it differs, or a comment. The call rests on the fitted dose curve; in most records, active means well fitted curve in the direction sought with a large enough effect; inconclusive means small, poorly fitted or top-dose-only effect, or another doubt; inactive means no such curve, though single readings can be large; an effect the other way counts as inactive or inconclusive. Potency means the concentration at half of the fitted maximal effect.

SMILES | JMJD2A Tudor inh | L3MBTL1 block | BAZ2B inh | HP1b binding inh | Sfp PPTase inh | G9a block
Nc1nc(-c2ccc(Oc3ccccc3)cc2)c(CC(=O)O)s1 | -22% | . | -24% | 15% | -7% | 32µM*
CC(=O)Nc1ccc(SCC(=O)c2cc(C)ccc2C)cc1 | -1% | . | -37% | 32% | -4% | ?
CCN(C1CCS(=O)(=O)C1)S(=O)(=O)c1ccc(OC)c(OC)c1 (stereo not given) | -14% | 7% | 14% | 8% | . | 8%[0.501 µM]
CCN(CC(=O)Nc1ccccc1C(F)(F)F)C(=O)CCS(=O)(=O)c1ccc(C)cc1 | -16% | -1% | 13% | 2% | . | 0%
Cc1cccc(OCC(=O)NC(=S)N2CCCc3ccccc32)c1 | 50µM* | -24% | 45µM* | ? | 79µM* | 11µM*
Cc1ccccc1-n1c(SC2CCOC2=O)nnc1-c1ccncc1 (stereo not given) | -15% | -3% | -20% | 54% | 15% | ?
Nc1nc(NCc2ccc(Cl)cc2)c2[nH]cnc2n1 | -27% | . | . | 11% | . | .
CC(N)CCCC(C)(C)O (stereo not given) | . | . | . | . | -85% | -38%[2.33 µM]
CC(C)(C)c1ccc(NS(=O)(=O)c2ccc(N)cc2)cc1 | -23% | -8% | -12% | 20% | -20% | ?
C=C1C(=O)[C@@]23[C@H](O)C[C@@H]4C(C)(C)CC[C@H](O)[C@]4(C)[C@@H]2C[C@H](O)[C@@H]1[C@H]3O | -6% | 1% | 16% | 50% | 45µM* | -2%
CCc1ccc(NC(=O)c2cc(C(C)=O)n3ccccc23)cc1 | -5% | . | 0% | 63% | . | 1%[59 µM]
CC1CN(Cc2nc3c(c(=O)n(C)c(=O)n3C)n2CCN2CCOCC2)CC(C)O1 (stereo not given) | -9% | 10% | -8% | 55% | -20% | ?
Cc1noc(-c2ccc(-c3noc(-c4ccc(C(F)(F)F)cc4)n3)cc2)n1 | -12% | . | 7% | 9%[57 µM] | . | 26%[59 µM]
COc1ccc(N2CCN(C(=O)COC(=O)c3cccc(S(=O)(=O)Nc4cccc(C)c4)c3)CC2)cc1 | ? | -20% | -36% | -25% | . | 10µM*
Cc1ccc2nc(-c3ccc(Cl)c(NC(=O)COc4ccc(C(C)C)cc4)c3)oc2c1 | -2% | . | -12% | 18% | . | 9%[59 µM]
COc1ccc2[nH]cc(CCNc3cc(-c4ccccc4C(F)(F)F)ncn3)c2c1 | . | . | . | . | 79µM* | .
Cc1ccnc(NC(c2ccncc2)c2c(C)[nH]c3ccccc23)c1 (stereo not given) | -16% | -4% | ? | 21% | -7% | 10µM*
CCOc1ccc(C(=O)NCC(=O)Nc2ccc3c(c2)OCO3)cc1OCC | ? | -5% | -15% | -9% | . | 50µM*
Cc1ccc2c(c1)NC(=O)C(CC(=O)NC1CCCCC1C)O2 (stereo not given) | 2% | 15% | 5% | 60% | -4% | 45µM*
CCCNC(=O)COc1ccc(-c2nn(C)c(=O)c3ccccc23)cc1 | -9% | -5% | 1% | 10% | 11% | .
CCOC(=O)C1=C(N)N(c2ccccc2)C(=O)C1 | 3.5µM* | . | -3% | ? | 6% | 17%[12.7 µM]
COCC(C)NCc1ccc(OC)c(Br)c1 (stereo not given) | 18µM* | 11% | 50µM* | ? | -6% | ?
Cc1occc1-c1n[nH]c(=S)n1-c1ccccc1 | 7.1µM* | 9% | -7% | 25% | 13% | 5µM*
CC(=O)N1CCN(C(=S)c2ccc([N+](=O)[O-])cc2)CC1 | ? | 2% | -2% | -6% | -10% | 22µM*
CN(C)S(=O)(=O)c1cccc(NC(=S)Nc2ccc(Cl)cc2Cl)c1 | -12% | . | -25% | 10% | ? | -51%[59 µM]
SMILES | JMJD2A Tudor inh | L3MBTL1 block | BAZ2B inh | HP1b binding inh | Sfp PPTase inh | G9a block
COc1cc2c(cc1OC)C1=C(C#N)CCC(=NC(=O)c3ccc(Cl)cc3)N1CC2 | -1% | 0% | -7% | 40% | 16% | 101%[59 µM]
CC(O)[C@@H]1NC(=O)[C@H](CCCN)NC(=O)[C@@H](Cc2c[nH]c3ccccc23)NC(=O)[C@H](Cc2ccc(O)cc2)NC(=O)[C@@H](NC(=O)[C@H](N)Cc2ccccc2)CSSC(C)(C)C(C(=O)N[C@H](C(N)=O)[C@@H](C)O)NC1=O (stereo not given in full) | . | . | . | . | 23% | .
Cc1cccc(-n2c(-c3ccncc3)n[nH]c2=S)c1C | 13µM* | 4% | -13% | 11% | ? | .
CCC(=NCc1ccc(Cl)c(Cl)c1)c1nc(-c2ccco2)oc1O | ? | -28% | 13µM* | ? | -5% | 45µM*
COc1ccc(N(C)S(=O)(=O)c2cccc(C(=O)OCC(=O)N(C)c3ccccc3)c2)cc1 | -19% | 0% | . | -6% | . | .
COc1ccc(CNC(=O)CSCc2ccc(C)cc2)c(OC)c1 | -3% | . | 6% | 58% | . | -2%[59 µM]
Cc1ccc(Nc2c(-c3ccc(C)o3)nc3cnccn23)cc1 | 40µM* | . | ? | ? | 10µM* | 32µM*
Cc1ccc(C)c(NC(=O)CSc2n[nH]c(-c3ccccn3)n2)c1 | 1.3µM* | . | 4.5µM* | 15% | -15% | 61%
Cc1cc2c(s1)c1c(C)nn(Cc3ccccc3F)c(=O)c1n2C | . | 5% | 6% | . | . | 9%[12.7 µM]
O=C(NC1CCCCC1)C1CCCN1S(=O)(=O)c1ccc(Cl)cc1 (stereo not given) | 3% | . | 2% | 13% | 7% | 12%
CCCN(CC(=O)Nc1ccccc1C)C(=O)C1CCN(C(=O)Nc2ccccc2)CC1 | -10% | 5% | -4% | 26% | . | -1%
CC(C)NC(=O)/C(C#N)=C/c1ccc(N(C)C)o1 | -11% | -5% | -24% | 10% | -15% | 50µM*
O=C(CSc1ccc(-c2ccccn2)nn1)c1ccc([N+](=O)[O-])cc1 | ? | . | 8.9µM* | 6% | 32µM* | 40µM*
CSc1ccccc1NC(=O)CN(C)C(C)C(=O)NCc1ccc2c(c1)OCO2 (stereo not given) | 5µM* | -4% | . | ? | . | .
CCOc1ccc(C2=NC(c3ccc(OC)cc3)=Nc3ccc(Cl)cc3N2)cc1 | -31% | . | -12% | 5% | . | -8%[59 µM]
COC(=O)C1=C(C)N(CCc2ccc(OC)cc2)C(=O)C1 | -8% | -8% | -33% | 6% | 5% | ?
CCCCN(C)C1=Nc2cccc3cccc1c23 | ? | . | -1% | 24% | 2% | 10µM*
Cc1nn(CCc2n[nH]c(=S)n2-c2ccc(F)cc2)c(C)c1[N+](=O)[O-] | 18µM* | . | 5% | 13% | -17% | 2.2µM*
